From PubChem BioAssay
In the library only some 0.39% were active in any assay of this set; here they are far more common.
PKM2 activator: qHTS Assay for Activators of Human Muscle isoform 2 Pyruvate Kinase; Pyruvate kinase PKM (Homo sapiens), P14618; purified PKM2, Kinase-Glo ATP luminescence, activation; response scale: 0% is enzyme alone, no compound; Potency, µM (top dose mostly 57.5 µM), for the others: at the highest dose activation, hits mostly activators; hit rate 0.34% among 260,000; note: % is set by controls: 0 for no effect and ±100 for the full control effect; nearly all actives have a fitted effect of over 55% in size
Target sequence (P14618 whole entry, looked up, canonical isoform): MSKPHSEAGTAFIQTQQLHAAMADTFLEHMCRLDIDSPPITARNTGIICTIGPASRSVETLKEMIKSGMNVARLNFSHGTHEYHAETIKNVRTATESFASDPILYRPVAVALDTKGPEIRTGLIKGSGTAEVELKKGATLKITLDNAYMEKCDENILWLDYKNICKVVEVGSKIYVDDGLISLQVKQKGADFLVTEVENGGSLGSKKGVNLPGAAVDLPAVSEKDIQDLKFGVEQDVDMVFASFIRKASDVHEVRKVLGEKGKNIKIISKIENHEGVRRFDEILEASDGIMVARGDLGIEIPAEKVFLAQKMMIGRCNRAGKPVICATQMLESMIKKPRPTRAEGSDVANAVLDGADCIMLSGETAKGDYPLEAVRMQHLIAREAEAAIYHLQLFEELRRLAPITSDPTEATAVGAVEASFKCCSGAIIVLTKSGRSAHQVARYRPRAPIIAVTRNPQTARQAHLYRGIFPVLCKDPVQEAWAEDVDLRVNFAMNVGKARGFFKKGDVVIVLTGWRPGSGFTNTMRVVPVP
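hPK-M2, >95% pure; 0.1 mM ADP / 0.5 mM PEP final; imidazole pH7.2 buffer w/ 7 mM MgCl2, 50 mM KCl; 1 h RT; Kinase-Glo lum. Intermediate enzyme activity for dual inhibitor/activator qHTS.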
A-T KAP1 phos: qHTS Assay for Identifying a Potential Treatment of Ataxia-Telangiectasia; F2112 A-T fibroblasts, KAP-1 phosphorylation AlphaLISA; neocarzinostatin DNA damage 30 min before lysis; Potency, µM (series often up to 57.5 µM), for inactives: top-dose activation, most hits filed as activators; hit rate 0.19% among 320,000; note: % of control where 0% means no effect; nearly all actives have a fitted effect of over 45% in size
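ATM-like activity read as KAP-1 phosphorylation via AlphaLISA donor/acceptor antibody pairs after lysis and 6 hr at 25C. Cells were ATM-null patient fibroblasts (F2112, hTERT), dosed 60 min, then exposed to the DSB inducer NCS for 30 min.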
TSG101-PTAP inh: qHTS Assay for Iinhibitors of HIV-1 Budding by Blocking the Interaction of PTAP/TSG101. 340,000 tested, under 10 active. Potency, µM (doses to about 115 µM), without a hit: at the top dose activity change, negative = inhibition, most hits filed as inhibitors. Fluorescence polarization, FITC-PTAP peptide / Tsg101 binding. Tumor susceptibility gene 101 protein (Homo sapiens), Q99816. AID 493005, 2010; active = well fitted inhibition curve with a large enough effect in the main read-out, with a control signal flat, not every such curve was filed as active; inconclusive = small, poorly fitted or top-dose-only effect, or effect the other way, or a change in a side signal; inactive = no such curve, though single readings can be large or run the other way; note: % of control where 0% means no effect
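Compounds were pin-transferred onto Tsg101 binding domain (10 uM final) in HEPES pH 7.5 buffer, then FITC-PTAP peptide was added at 50 nM final. After 20 min at RT, polarization reported peptide displacement across a qHTS concentration series.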
Pin1 inhibitor: qHTS Assay to Find Inhibitors of Pin1. Potency, µM (highest dose often 115 µM), inactives show at the top dose activity, negative = inhibition, usual class: inhibitors. Pin1 FP peptide displacement, HiFluor488, 10 min. hit rate 0.009% among 390,000; active = well fitted inhibition curve with a large enough effect in the polarisation, with a control signal flat, not every such curve was filed as active; inconclusive = small, poorly fitted or top-dose-only effect, or effect the other way, or a change in a side signal; inactive = no such curve, though single readings can be large or run the other way; the % refers to the polarisation; note: % is set by controls: 0 for no effect and ±100 for the full control effect
Target sequence (Q13526 whole entry, looked up): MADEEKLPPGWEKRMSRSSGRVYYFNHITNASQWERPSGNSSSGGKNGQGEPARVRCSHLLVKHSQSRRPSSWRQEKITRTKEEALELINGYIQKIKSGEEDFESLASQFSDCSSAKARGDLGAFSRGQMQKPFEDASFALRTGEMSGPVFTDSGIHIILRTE
Starred values were filed as active, the others as inactive; ? = inconclusive; nt = no result shown; [ ] = dose if it differs, or a comment. Unless noted, calls come from the whole dose curve; as a rule, active = well fitted activation curve with a large enough effect; inconclusive = small, poorly fitted or top-dose-only effect; inactive = no such curve, though single readings can be large or run the other way. Potency is the fitted concentration of half-maximal effect.

SMILES	PKM2 activator	A-T KAP1 phos	TSG101-PTAP inh	Pin1 inhibitor
CCCCNC(=S)NCCCN(Cc1ccc(Cl)c(Cl)c1)c1ccc(Br)cn1	nt	nt	nt	12%
C[C@@]12CCC=C[C@H]1[C@H](c1ccc(/C=C/c3ccccc3)cc1F)N(Cc1ccccc1)C2=O	-4%	40µM*	-2%	18%
O=C(COC(=O)c1ccc(NS(=O)(=O)c2cccs2)cc1)NCc1ccco1	14µM*	25%	0%	nt
Cn1cnnc1Sc1cc(N2CCN(S(=O)(=O)c3ccc4ccccc4c3)CC2)ccc1[N+](=O)[O-]	0.35µM*	-7%	-2%	4%
CC(=O)Nc1ccc(/C=N/NC(=O)c2cc(-c3ccco3)nc3ccccc23)cc1	7%	-1%	-5%	34%
O=C1NC(=Nc2ccccc2)CS1	-14%	11µM*	-6%	-8%
CCOc1nc(-c2ccccc2O)nc2ccccc12	3%	7%	-5%	-9%
COc1ccc(C(CNC(=O)Cc2ccc(-c3ccccc3)cc2)N(C)C)cc1 (stereo not drawn)	1%	1%	1%	4%
C(=C\c1ccco1)/C1=NN(c2ccccc2)C(c2ccco2)C1 (stereo not drawn)	7%	32µM*	3%	?
CC(=O)Nc1sc2c(c1-c1cc3ccccc3[nH]1)CCNC2	nt	nt	nt	-38%
CCOC(=O)CSc1nnc(-c2ccoc2C)n1-c1ccc(OCC)cc1	40µM*	-5%	0%	-20%
O=C1C=CC(=O)N1c1ccc(Sc2ccc([N+](=O)[O-])cc2)cc1	32µM*	2%	nt	nt
COc1ccc(S(=O)(=O)c2c(N)n(Cc3ccco3)c3nc4ccccc4nc23)cc1	28µM*	24%	-10%	?
O=C1CN(CC(=O)N2CCOCC2)c2ccccc2O1	0%	28µM*	nt	nt
O=S(=O)(c1cccs1)N1CCN(Cc2nc3ccccc3s2)CC1	22µM*	6%	-5%	3%
Cc1ccc(NS(=O)(=O)c2cc3c(cc2F)NC(=O)CC3)cc1C	nt	nt	nt	-5%
COc1ccc(N2C(=O)CC(Sc3ccccc3C(=O)O)C2=O)c([N+](=O)[O-])c1 (stereo not drawn)	20µM*	0%	-3%	-3%
COc1cccc(OCc2cc(C3Nc4ccccc4C(=O)N3Cc3ccco3)ccc2OC)c1 (stereo not drawn)	7.9µM*	2%	-4%	56%
O=c1cc(-c2ccccc2)nc2n1Cc1ccccc1-2	5%	1%	-11%	-1%
NC(=O)C1CCN(c2nccc(-c3ccc4c(c3)OCCCO4)n2)CC1	nt	nt	nt	0%
COc1cc(C2Nc3ccccc3C(=O)N2Cc2ccccc2)ccc1OCc1ccc(NC(C)=O)cc1 (stereo not drawn)	nt	nt	nt	-4%
O=C(COC(=O)c1ccc(NS(=O)(=O)c2cccs2)cc1O)Nc1nc2ccccc2s1	-2%	-2%	2%	23%
OC(c1cc(-c2ccc(C(F)(F)F)cc2)nc(C(F)(F)F)c1)C1CCCCN1 (stereo not drawn)	7%	40µM*	-9%	?
CCN1CCN(c2cccc(Nc3nn4c(=O)c5ccccc5nc4s3)c2)CC1	nt	nt	nt	8%
Cc1csc(CNc2ncnc3cc(-c4ccc5c(c4)OCO5)ccc23)n1	nt	nt	nt	13%
SMILES	PKM2 activator	A-T KAP1 phos	TSG101-PTAP inh	Pin1 inhibitor
O=C(O)CNS(=O)(=O)c1ccc2c(c1)C(=O)c1cc(S(=O)(=O)NCC(=O)O)ccc1-2	-3%[11.5 µM]	1%	-9%	-18%
O=C(CSc1nnc(-c2ccncc2)s1)Nc1ccccc1	4µM*	0%	1%	0%
CC(Sc1ccc([N+](=O)[O-])cn1)C(=O)Nc1nccs1 (stereo not drawn)	6.3µM*	0%	3%	0%
Cc1ccc(C(=O)NCCc2c[nH]c3ccccc23)c(C)c1	nt	25µM*	0%	-11%
c1cncc(CSc2nnc3ccc(-c4ccncc4)nn23)c1	20%	-2%	1%	-8%
CCOC(=O)c1c(N2C(=O)Nc3cc(Cl)c(Cl)cc3N2O)sc2c1CCCCC2	-1%	4%	-11%	54µM*
CCc1c(C(=O)NCc2ccccc2Cl)[nH]c(C)c1C(C)=O	2%	-3%	0%	-1%
Cn1nnnc1Sc1ncnc2scc(-c3ccccc3C#N)c12	nt	nt	nt	6%
CC(=O)OC[C@]12CC[C@H]3[C@@](C)(CC[C@H]4C(C)(C)CCC[C@]34C)[C@@H]1C[C@H](C1=CC(=O)O[C@@H]1OC(C)=O)O2	nt	40µM*	nt	nt
CCCCCCCCCCCC1=C(O)C(=O)C=C(O)C1=O	nt	nt	-1%	28µM*
COc1cccc(C2c3c(ncn(-c4cccc(C#N)c4)c3=N)Oc3ccc4ccccc4c32)c1 (stereo not drawn)	nt	nt	nt	19%
CCCCCCCCCn1ccc(=N)cc1	-2%	3.2µM*	1%	2%
O=S(=O)(NCC1CCN(S(=O)(=O)c2ccccc2)CC1)c1ccccc1	2.8µM*	1%	-7%	0%
O=C(O)c1cccc(S(=O)(=O)N2CCN(S(=O)(=O)c3ccc4c(c3)OCCO4)CC2)c1	nt	nt	nt	1%
COc1ccc(C(=O)/C=C/C(=O)N(CC(=O)NC2CCCCC2)CC2CCCO2)c(O)c1 (stereo not drawn)	7.9µM*	?	-5%	7%
CCNc1nc(C#N)nc2c1ncn2-c1cccc(Cl)c1	nt	nt	nt	14%
Cn1c2ccc(F)cc2c2nnc(SCC(=O)Nc3cccc(O)c3)nc21	0.32µM*	-1%	-8%	?
c1ccc(C(CN2CCOCC2)c2ccccc2)cc1	7%	8%	-4%	-3%
O=S(=O)(c1ccc(C(F)(F)F)cc1)N1CCN(S(=O)(=O)c2ccc3c(c2)OCCO3)CC1	nt	nt	nt	-4%
Cc1cc(C)c2c(=O)cc(C(=O)NCc3ccccc3)oc2c1	nt	35µM*	0%	12%
CCN(C(=O)c1cc2c(=O)n3ccccc3nc2n1CCCOC)C1CCCCC1	nt	28µM*	-4%	7%
COc1ccc(NC(=O)C(OC(=O)CNC(=O)c2ccccc2)c2ccccc2)c(C)c1 (stereo not drawn)	nt	nt	nt	-2%
Clc1cccc(Nc2ncnc3c2nc2n3CCCCC2)c1	nt	nt	nt	6%
COc1ccc(S(=O)(=O)N2CCC(C(=O)c3ccc4c(c3)OCCO4)CC2)cc1	0%	-5%	-4%	-1%
COc1ccc(C(=O)N(Cc2ccccc2)Cc2ccccc2)c(O)c1	nt	nt	nt	-2%
CC(C)Oc1nc(-c2ccccc2Cl)nc2ccccc12	0%	32µM*	-2%	1%
CCOC(=O)c1nn(-c2ccc(OC)cc2)c(=O)c2c(NC(=O)Cc3ccccc3)scc12	nt	nt	nt	3%
CC(=O)N1CCc2cc(S(=O)(=O)N3CCc4ccccc43)ccc21	21%	0%	3%	-14%
NC(=O)C1CCN(C(=O)CCc2nc3sc4c(c3c(=O)[nH]2)CCCC4)CC1	nt	4%	-3%	?
